Bioassay records from PubChem.
Most compounds without a hit are left out; they make up all but 4.8% or so of the library.
DAX1 inh-1 = inhibitors of DAX1 repression of SF-1 activated StAR promoter; HEK293T StAR-luciferase reporter, SF-1/DAX-1 repression relief; inhibition, % at 6.8 µM; 370,000 tested, 1.1% active; AID 652010;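 active = inhibition above the mean over all tested compounds plus 3 SD, cut at about 3.6% in these data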;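 also: 0% = DAX-1 cells with DMSO and 100% = cells lacking DAX-1 with DMSO; higher inhibition means more luminescence from relief of DAX-1 repression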
hcDAF-12 act = activates DAF-12 receptor from parasite H. contortus; HEK293 hcDAF-12 lit1-tk-luc reporter, luminescence; 0% DMSO, 100% Δ7-dafachronic acid; 370,000 tested, 1.4% active; activation, % at 6.8 µM; AID 652067;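 active = activation above the mean of all tested compounds plus 3 SD, cut at about 5.5% in these data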;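 also: 100% = response to 3 µM Δ7-dafachronic acid high control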
DAX1 inh-2 = NR0B1 (DAX1) inhibition | HEK293 Gal4-DAX1 luciferase reporter, luminescence | inhibition, % at 6.75 µM | 340,000 tested, 0.99% active;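 active = inhibition above the mean over all tested compounds plus 3 SD, cut at about 4.2% in these data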;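 also: 0% = DAX1-transfected cells with DMSO and 100% = empty-vector control cells with DMSO; inhibition shows as a rise in luminescence from relieved DAX1 repression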
Target sequence (P51843 207-470 limits assumed): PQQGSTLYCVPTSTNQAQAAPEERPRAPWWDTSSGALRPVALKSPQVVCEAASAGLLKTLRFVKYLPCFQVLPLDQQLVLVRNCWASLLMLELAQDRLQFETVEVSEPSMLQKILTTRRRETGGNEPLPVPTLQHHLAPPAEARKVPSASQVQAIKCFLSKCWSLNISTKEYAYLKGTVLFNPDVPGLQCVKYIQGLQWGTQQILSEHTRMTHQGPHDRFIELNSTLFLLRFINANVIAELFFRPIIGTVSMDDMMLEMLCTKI
SMARCA2 act = activators of SMARCA2 function. MG213 cells, MMTV-luciferase reporter, dexamethasone, overnight. activation, % at 9.1 µM. 370,000 tested, 1% active; in the data active = activation above about 7.8%;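 also: 0% = vehicle wells and 100% = reference activator wells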
ssDAF12 agonist = activators of S. stercoralis DAF-12 nuclear receptor; HEK293 ssDAF-12/GRIP1 lit1-tk-luc reporter, luminescence; % of 3 µM dafachronic acid response; activation, % at 6.8 µM; 370,000 tested, 1% active; AID 652126;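 active = activation above the mean over all tested compounds plus 3 SD, cut at about 0.9% in these data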;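 also: 0% = DMSO-only wells and 100% = 3 µM delta7-dafachronic acid wells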
hgDAF-12 ag = agonists of H. glycines DAF-12 nuclear receptor; HEK293 GAL4-hgDAF12 UAS-luciferase reporter, agonist luminescence; normalized to butyrate control; activation, % at 6.8 µM; AID 687014; 370,000 tested, 1.8% active;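 active = activation above a cutoff set at the mean of all screened compounds plus 3 SD, cut at about 10% in these data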;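 also: 0% = DMSO wells and 100% = sodium butyrate wells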
An asterisk follows results filed as active; x = no result given.

SMILES	DAX1 inh-1	hcDAF-12 act	DAX1 inh-2	SMARCA2 act	ssDAF12 agonist	hgDAF-12 ag
Cc1cc(NC(=O)c2cc(F)c(F)cc2Cl)no1	0	0	1	-4	-2	-1
C[C@@H]1ON(C)[C@H]2C[C@H]3c4[nH]c5c(-c6cccc(F)c6)cccc5c4CCN3C(=O)[C@@H]12	1	0	x	0	0	0
COc1ccccc1N1C[C@@H]2C[C@@H](c3ccco3)N3CCC[C@@]23C1=O	0	-1	4.9*	0	-1	-1
Cc1ccc2cc(CCNC(=O)CC(C)(C)C)c(=O)[nH]c2c1C	1	1	1	-2	-1	-2
CN(C)S(=O)(=O)c1ccc(Cl)c(NC(=O)COc2ccccc2[N+](=O)[O-])c1	-1	-1	1	1	0.9*	-1
COc1cccc(-c2nc(NCc3cccnc3)c3ccccc3n2)c1O	0	5.9*	0	-1	0	3
CC(C)CNc1cccc2c1S(=O)(=O)N(Cc1cn(Cc3cccc(C(F)(F)F)c3)nn1)Cc1ccccc1O2	0	-2	x	2	-1	-2
O=C1C(c2ccncc2)=C(O)c2ccccc21	4.3*	6.4*	0	7	0	11*
COc1cc(C)ccc1OCc1cc(C(=O)N(C)CCCN2CCOCC2)no1	1	5	2	8	1.8*	10*
Cc1cc(C(=O)CSc2nn(-c3ccccc3)c(=S)s2)c(C)n1Cc1ccco1	-1	-2	-3	-3	-2	-5
COc1ccc(OC)c(NC(=O)Nc2c(O)ccc3ccccc23)c1	0	2	0	4	0	1
COc1ccc(CNCC#CC2=CCCCC2)c(OC)c1	1	-1	x	1	-1	3
O=C(CCl)Nc1ccc(C(=O)NCC2COc3ccccc3O2)cc1 (stereo not drawn)	-7	-4	x	-14	-2	-9
COC(=O)C1=C(C)N(C)C(=NCc2ccc3c(c2)OCO3)NC1c1ccc(Cl)cc1 (stereo not drawn)	0	-1	x	-6	-1	-1
O=C(COC(=O)CCCC1=NS(=O)(=O)c2ccccc2N1)Nc1ccc(Br)cc1	4.1*	-2	-1	-1	-1	-2
CC1(C)C2CCC(CN)C1C2 (stereo not drawn)	0	-2	5.3*	0	-1	4
Cc1c(C)c2ccc(OCC(=O)Nc3nccs3)cc2oc1=O	1	5	-2	0	0	11*
CN[C@H]1C[C@H]2c3[nH]c4cccc(-c5ccccc5)c4c3CCN2C[C@H]1[C@H](C)O	-1	-3	x	3	0	2
COCCC(=O)N1CCC(Oc2ccc(C(=O)NCCSC)cc2)CC1	0	0	6.9*	-2	-1	0
O=C(O)CCCCCNC(=O)CCn1nnc2ccccc2c1=O	0	-1	5.9*	-2	-2	-1
Cn1c(SCc2ccc(C(C)(C)C)cc2)nnc1-c1ccco1	0	-1	x	-2	-2	3
COc1ccc(Nc2nc3ccccc3n2C)cc1	1	5	6.4*	3	0	12*
COc1cc(NS(=O)(=O)c2cc3[nH]c(=O)c(=O)[nH]c3cc2C)cc(OC)c1OC	1	5	4.8*	-2	-1	-2
CCOc1ccc(/C=C/C2=NNC(=O)CC2)cc1	1	2	1	-1	-2	11*
COc1ccc(NC(=S)N2CCN(Cc3cccc(F)c3)CC2)c(OC)c1	0	0	5.0*	-2	-2	-1
CCC(=O)OCCCN1CCC2(CCC(c3ccccc3)CC2)C1=O (stereo not drawn)	0	5	x	-3	-1	-1
O=C(CSc1nnc(NC(=O)Cc2ccccc2)s1)NCC1CCCO1 (stereo not drawn)	0	4	1	-2	-1	0
